Measurements taken from PubChem BioAssay (NCATS).
Results filed as inconclusive are left out. Active and inactive are the calls of the source. The call rests on the fitted dose curve; in most records, active means well fitted inhibition curve with a large enough effect; inconclusive means small, poorly fitted or top-dose-only effect; inactive means flat fitted curve, though single readings scatter.

Legend:
Assay in all cases: qHTS profiling for inhibitors of Plasmodium falciparum proliferation (AID 504749); further: nearly all actives have a fitted effect of over 60% in size
Details in all cases: P. falciparum in erythrocytes, SYBR Green DNA, 72 h; series mostly up to 28.7 µM
[1] = system: CP256
Summary of the method: (§1)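 Each compound contacts P. falciparum-infected red blood cells for 72 h at 37 C; lysis buffer (Tris, EDTA, saponin, Triton X, SYBR Green I) is added and fluorescence measured next morning; values normalized to controls.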

[2] = system: CP260
Summary of the method: as §1

[3] = system: CP262
Summary of the method: as §1

[4] = system: CP265
Summary of the method: as §1

[5] = system: CP266
Summary of the method: as §1

[6] = system: CP268
Summary of the method: as §1

[7] = system: CP269
Summary of the method: as §1

[8] = system: CP286
Summary of the method: as §1

[9] = system: CP291
Summary of the method: as §1

[10] = system: CP297
Summary of the method: as §1

[11] = system: CP305
Summary of the method: as §1

[12] = system: CP315
Summary of the method: as §1

[13] = system: CP325
Summary of the method: as §1

[14] = system: CP329
Summary of the method: as §1

[15] = system: CP335
Summary of the method: as §1

[16] = system: DFO2036
Summary of the method: as §1

[17] = system: DIV14
Summary of the method: as §1

[18] = system: DIV17
Summary of the method: as §1

[19] = system: DIV30
Summary of the method: as §1

[20] = system: Dd2
Summary of the method: as §1

Measured: Potency

Nc1ccc(C(=O)O)cc1
inactive: all assays above

O=C(O)c1cc2cc(Cc3cccnc3)ccc2o1
inactive: all assays above

COc1c2occc2c(OC)c2c(=O)cc(C)oc12
inactive: all assays above

CCOC(=O)OC(C)OC1=C(C(=O)Nc2ccccn2)N(C)S(=O)(=O)c2ccccc21 (centres undefined)
inactive: all assays above

CCOC(=O)n1ccn(C)c1=S
inactive: all assays above

Cc1c(N(C)CS(=O)(=O)O)c(=O)n(-c2ccccc2)n1C
inactive: all assays above

CCC(=O)c1c(O)cc(O)cc1O
inactive: all assays above

COc1cc(C(=S)N2CCOCC2)cc(OC)c1OC
inactive: all assays above

CCC(C(=O)OCCN(CC)CC)c1ccccc1 (centres undefined)
not listed: [20]
inactive: all other assays above

Cc1ncc(CSSCc2cnc(C)c(O)c2CO)c(CO)c1O
inactive: all assays above

O=C(COc1ccc(Cl)cc1)N1CCN(Cc2ccc3c(c2)OCO3)CC1
inactive: all assays above

C1CCc2nnnn2CC1
inactive: all assays above

O=C(Nc1ccc(Cl)c(Cl)c1)C1CC1
inactive: all assays above

O=c1ccc2ccccc2o1
inactive: all assays above

Cc1c(C(N)=O)cc([N+](=O)[O-])cc1[N+](=O)[O-]
inactive: all assays above

CC(=O)OCC(=O)NCCCOc1cccc(CN2CCCCC2)c1
inactive: all assays above

CCOc1ccc(NC(=O)CC(C)O)cc1 (centres undefined)
inactive: all assays above

CCCn1c(=O)[nH]c(=O)c2[nH]cnc21
inactive: all assays above

C=CCc1ccc(O)c(OC)c1
inactive: all assays above

O=C(O)CNC(=O)c1ccccc1
inactive: all assays above

O=C1CCC(c2ccc(-n3ccnc3)cc2)=NN1
inactive: all assays above

C[C@]12CC[C@@H]3c4ccc(O)cc4CC[C@H]3[C@@H]1CC[C@@H]2O
inactive: all assays above

Cc1c(C(C)C)c(=O)n(-c2ccccc2)n1C
inactive: all assays above

Cc1cccn2c(=O)c(-c3nnn[nH]3)cnc12
inactive: all assays above

C[C@]12CCC(=O)C=C1CC[C@H]1[C@@H]3CC[C@](O)(C(=O)CO)[C@@]3(C)C[C@H](O)[C@@]12F
inactive: all assays above

CC(C)(CO)[C@@H](O)C(=O)NCCCO
inactive: all assays above

CC1(C)CCC(NC(=O)[C@@H](N)CCC(=O)O)CC1
inactive: all assays above
